Experimental findings from PubChem BioAssay (NCI) are described below.

Each structure is given as a SMILES string. About 83,000 compounds went through this panel and 20% of them were active in at least one assay; those are over-represented in the sample as a whole.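 Growth was measured after 48 h exposure to one concentration of compound in 96-well plates. Values under 10 count as active.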 A number with no mark means an inactive call. Activity calls are given as the source filed them.

Common to all, as to test: NCI-60 one-dose screen, 48 h (100 = growth as untreated, 0 = no growth, -100 = all killed)
Holding throughout (conditions): 10 µM unless noted

The subject of assay [1] is SR leukemia.
For assay [2], the system named is RPMI-8226 leukemia.
The test system of assay [3] is OVCAR-8 ovarian.
Assay [4] deals with OVCAR-5 ovarian.
For assay [5], the system named is OVCAR-4 ovarian.
Assay [6] has as its system SK-OV-3 ovarian.
The subject of assay [7] is IGROV1 ovarian.
Assay [8] concerns OVCAR-3 ovarian.
Assay [9] concerns HS 578T breast.
The subject of assay [10] is NCI/ADR-RES ovarian.
For assay [11], the system named is T-47D breast.
In assay [12] the test system is BT-549 breast.
In assay [13] the test system is MDA-MB-435 melanoma.
The subject of assay [14] is SW-620 colon.
In assay [15] the test system is MCF7 breast.
Assay [16] deals with HCT-116 colon.
In assay [17] the test system is HCC-2998 colon.
The test system of assay [18] is KM12 colon.

On to `OCCNCCCOc1ccc2ncnc(Nc3ccc(Oc4cccc(C(F)(F)F)c4)c(Cl)c3)c2c1`, for which the growth in assay [1] was 5.48% (active); in assay [2], -12.1% (active); in [3], 32.1%; in [4], 72.8%; in assay [5], 5.48% (active); in assay [6] it was 13.7%. Also, the growth in assay [7] is -35% (active); in assay [8], 3.15% (active); in [9] it was 34.2%; in [10] it was 69.1%; in assay [11] it was 38.7%; in assay [12] it was 95.6%. Further, the growth in assay [13] was -65.2% (active); in assay [14], -84.2% (active); in assay [15], -40% (active); in [16], 12.7%; in assay [17] it was -75.1% (active); in assay [18] it was 3.05% (active).
As to `O=[N+]([O-])/C(=C/C=C/c1ccccc1)c1ccccc1`, the growth in [1] was 26.5%; in assay [2], 35.8%; in assay [3], 77.6%; in assay [4], 87.9%; in [5] it was 77.2%; in [6], 97.1%. In addition, the growth in assay [7] is -4.26% (active); in assay [8], 1.93% (active); in assay [9], 56.8%; in assay [10], 78.3%; in [11], 46.4%; in assay [12], 103%. Further, the growth was 70.6% in [13]; 5.75% (active) in assay [14]; 23.5% in assay [15]; -5.29% (active) in [16]; 38.8% in assay [18].
Consider `CCCCCCCCn1ccc2cc(NC(=O)Cn3cc(CN4CCCCC4)nn3)ccc21`, for which the growth was 5.39% (active) in assay [1]; -59.2% (active) in assay [2]; 42% in assay [3]; 73.7% in [4]; 59.1% in assay [5]; 67.5% in assay [6]. Also, the growth in [7] is 45.5%; in assay [8], 26%; in [9] it was 41.5%; in assay [10], 72.7%; in assay [11] it was -14.1% (active); in assay [12] it was 71.6%. For the same compound, the growth in assay [13] was -74.6% (active); in [14] it was -66.1% (active); in assay [15] it was 9.34% (active); in [16] it was 2.64% (active); in [17], -70.4% (active); in assay [18] it was 19%.
Consider `CN(C)C1CCN(Cc2ccc(NC(=O)c3cncc(C#Cc4cnc(N)c5ncccc45)c3)cc2C(F)(F)F)CC1`, for which the growth in assay [1] was 1.15% (active); in assay [2], 60.9%; in [3], -25.4% (active); in assay [4] it was 123%; in assay [5] it was -14.7% (active); in assay [6] it was 103%. Also, the growth was 112% in assay [7]; 97.9% in [8]; 44.9% in assay [9]; -63.9% (active) in assay [10]; 93.7% in assay [11]; 104% in assay [12]. Further, the growth in [13] is -2.09% (active); in [14] it was 68.1%; in assay [15] it was 73.6%; in assay [16] it was 86.7%; in assay [18], 9.65% (active).
Consider `C=C(C)[C@@H]1CC[C@]2(C)[C@H](CC=C3[C@@H]4[C@H](C)[C@@H](C)CC[C@]4(CO)CC[C@]32C)[C@@]1(C)CCCN`, for which the growth is -35.4% (active) in [1]; -33.7% (active) in assay [2]; -48.5% (active) in [3]; 60.6% in [4]; 5.39% (active) in [5]; 14.1% in [6]. Further, the growth in assay [7] is 30%; in assay [8] it was 20.1%; in assay [9] it was 25.3%; in assay [10] it was 14.1%; in assay [11], -34.1% (active); in assay [12], 55.3%. In addition, the growth in assay [13] was -60.3% (active); in [14], -74.8% (active); in assay [15], 0.962% (active); in assay [16] it was -57.8% (active); in assay [17], -93.3% (active); in [18], -41.3% (active).
For `Cc1cc2c(O)c(-c3cc(Cl)ccc3Cl)c3sc(=O)oc3c2cc1C`, the growth in [1] was 54.3%; in assay [2], 38.3%; in assay [3], 68.1%; in assay [4], 106%; in [5], 24.5%; in assay [6], 76.3%. Further, the growth in assay [7] was 76.5%; in assay [8] it was 29.8%; in [9], 76.4%; in assay [10], 85.3%; in [11] it was 32.4%; in assay [12], 81.7%. Also, the growth is 47.3% in [13]; 57.8% in assay [14]; 60.9% in assay [15]; 36.2% in assay [16]; 102% in assay [17]; 59.1% in assay [18].
For `CC[C@]12C=CCN3CC[C@@]4(c5cc(NC(=O)CCC(=O)OCc6cn(Cc7ccc(F)cc7)nn6)c(OC)cc5N(C)[C@H]4[C@@](O)(C(=O)OC)[C@@H]1OC(C)=O)[C@@H]32`, the growth is 94.2% in assay [1]; 104% in assay [2]; 103% in assay [3]; 100% in assay [4]; 98.2% in [5]; 90.7% in assay [6]. Also, the growth in [7] was 108%; in [8], 104%; in [9], 108%; in assay [10], 109%; in assay [11] it was 102%; in [12], 108%. Besides, the growth in assay [13] is 101%; in assay [14], 104%; in assay [15], 96.4%; in assay [16], 96.3%; in [17], 106%; in assay [18], 103%.
As for `O=C1CNC(c2ccccc2)C(c2ccccc2)N1` (stereo unspecified), the growth was 106% in assay [1]; 75.2% in [2]; 98% in assay [3]; 86.5% in assay [4]; 89% in assay [5]; 107% in [6]. Besides, the growth is 93% in [7]; 107% in assay [8]; 86.1% in assay [9]; 81% in assay [10]; 104% in [11]; 82.8% in assay [12]. In addition, the growth in [13] was 105%; in assay [14], 98.5%; in assay [15] it was 91.8%; in assay [16], 93%; in [18], 100%.
